Compound activity deposited in PubChem by National Center for Advancing Translational Sciences (NCATS).
Rab9 promoter act – activates the Rab9 promoter | Potency, µM (series often up to 9.22 µM), without a hit: top-dose activation, negative = inhibition, most hits filed as activators | hit rate 2.8% among 320,000 | Huh7 Rab9 promoter-luciferase reporter, luminescence, 24 h | AID 485297; also: % of control where 0% means no effect; nearly all actives have a fitted effect of over 60% in size
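Luminescence from Amplite-detected luciferase (10 minutes, ambient) reports Rab9 promoter activation. Before that, stable Rab9-luciferase Huh7 cells (1500/well, reduced-serum OP-MEM I plus 10% FBS) were exposed to compound for 24 hours at 37C.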
ELG1 DNA repair – ELG1-dependent DNA repair inhibition. HEK293T ELG1-luciferase reporter, luminescence, 16 h; DNA damage induced by 5-fluorouridine. Potency, µM (series often up to 46.1 µM), without a hit: top-dose activity change, negative = inhibition, most hits filed as inhibitors. hit rate 2.3% among 330,000. AID 504467; also: % is scaled to controls: 0 for no effect and ±100 for the full control effect; nearly all actives have a fitted effect of over 55% in size
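Luminescence from the luciferase reporter, measured 30 min after ONE-Glo reagent at room temperature, was the read-out. Beforehand, 2,000 cells per well were exposed for 16 hr at 37 °C to 5-fluorouridine together with compound or vehicle.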
FLuc modulator – inhibits or activates purified firefly luciferase, miR-21 counter-screen | purified FLuc, Km substrates, luminescence inhibition | P08659 | Potency, µM (top dose mostly 57.5 µM), for inactives: at the highest dose activity change, negative = inhibition, actives largely listed as inhibitors | hit rate 6.9% among 360,000 | AID 588342;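 also: plate controls were vehicle for no effect and reference inhibitor for full effect; nearly all actives have a fitted effect of over 55% in size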
Target sequence (P08659 whole entry, looked up): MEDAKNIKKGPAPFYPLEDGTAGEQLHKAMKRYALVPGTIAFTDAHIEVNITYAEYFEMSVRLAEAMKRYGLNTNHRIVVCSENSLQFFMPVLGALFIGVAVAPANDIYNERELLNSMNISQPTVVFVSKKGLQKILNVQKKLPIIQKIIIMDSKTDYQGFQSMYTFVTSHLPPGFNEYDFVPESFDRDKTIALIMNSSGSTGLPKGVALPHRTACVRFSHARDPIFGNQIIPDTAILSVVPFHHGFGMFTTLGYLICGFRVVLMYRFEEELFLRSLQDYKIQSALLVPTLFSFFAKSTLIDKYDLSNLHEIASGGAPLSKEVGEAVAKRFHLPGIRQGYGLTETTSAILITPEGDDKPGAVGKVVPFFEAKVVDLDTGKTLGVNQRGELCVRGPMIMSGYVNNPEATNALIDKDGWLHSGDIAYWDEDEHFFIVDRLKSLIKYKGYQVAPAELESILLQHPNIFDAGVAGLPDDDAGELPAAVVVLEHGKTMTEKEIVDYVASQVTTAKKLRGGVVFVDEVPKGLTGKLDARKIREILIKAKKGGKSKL
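Biochemical qHTS of compounds, final roughly 60 µM downward over six points, against 10 nM purified firefly luciferase using Km concentrations of substrates (10 uM D-luciferin, 10 uM ATP) in Tris acetate pH 7.5 buffer; luminescence output.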
ELG1 genotox – inducers of genotoxicity in HEK293T ELG1-luciferase cells | HEK293T ELG1-luciferase reporter, luminescence, 16 h | Potency, µM (series often up to 46 µM), without a hit: top-dose activity change, positive = activation, hits mostly activators | hit rate 1.3% among 330,000 | AID 504466; also: % of control where 0% means no effect; nearly all actives have a fitted effect of over 60% in size
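Cells (2,000/well) expressing the ELG1-luciferase fusion are dosed by pin tool and kept 16 hr at 37 °C, 5% CO2. Signal comes from ONE-Glo luciferase reagent after 30 min at room temperature.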
SMN2 splice enh – SMN2 splice variant enhancement. AID 1458. Potency, µM (top dose mostly 46.1 µM), for the others: top-dose activity change, positive = activation, most hits filed as activators. HEK293 SMN2-luciferase splicing reporter, luminescence, 30-36 h. hit rate 2.8% among 210,000; also: % of control where 0% means no effect; nearly all actives have a fitted effect of over 55% in size
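HEK293 cells carry an SMN2 […]–luciferase reporter in which exon 7 inclusion puts luciferase in frame. Cells were plated 10-12 h before compound addition, then incubated 30-36 h at 37C. ONE-Glo luminescence was read; sodium butyrate at 4.5 mM final served as control.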
NPC1 promoter act – activators of NPC1 promoter; AID 485313; Potency, µM (series often up to 9.22 µM), inactives show top-dose activation, usual class: activators; Huh7 NPC1 promoter luciferase reporter, 24 h; hit rate 2.4% among 320,000; also: % of control where 0% means no effect; nearly all actives have a fitted effect of over 60% in size
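Stably transfected Huh7 (NPC1 promoter→luciferase), 1500 cells/well in Opti-MEM + 10% FBS, 2 h settle, then compound 24 h at 37 °C. Luminescence after 10 min with Amplite reagent.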
The depositor's hits bear a star; ? = inconclusive; · = no result shown; [ ] = remark or other dose. Sampled rows, rich in hits. Any-hit rate of the full collection: about 9.2%. Calls follow the shape of the dose curve; as a rule, active = well fitted curve in the direction sought with a large enough effect; inconclusive = small, poorly fitted or top-dose-only effect, or another doubt; inactive = no such curve, though single readings can be large; an effect the other way counts as inactive or inconclusive. Potency is read from the fitted curve at half-maximal effect.

SMILES	Rab9 promoter act	ELG1 DNA repair	FLuc modulator	ELG1 genotox	SMN2 splice enh	NPC1 promoter act
CCOc1ccc(-c2cc(C(=O)N3CCN(C)CC3)c3ccccc3n2)cc1	2.5µM*	?	0.6µM*	?	11µM*	2.8µM*
CC1CCCN(c2csc3ccccc3c2=O)C1 (centres undefined)	·	·	8.5µM*	·	·	·
Cc1ccc(-c2nn3c(C)nnc3c3ccccc23)cc1S(=O)(=O)NC(C)(C)CO	-11%	?	5%	21µM*	?	-7%
Cc1ccc([N+](=O)[O-])cc1NC(=O)Nc1onc(C)c1C	-1%	-5%	-2%	-9%	·	0%
Cc1nnc(NC(=O)c2ccc(S(=O)(=O)N3CCCCCC3)cc2)o1	3%	-11%	-2%	2%	-36%	-5%
Cc1ccc(C)c(CN2C(=O)CSc3ccc(C(=O)NCc4ccc(F)cc4)cc32)c1	·	·	-1%	·	-5%	·
COc1ccc(CN(C)Cc2cc(=O)oc3cc(C)c(C(C)C)cc23)cc1OC	5%	18µM*	0%	-4%	·	0%
C(=N\n1cnnc1)/c1ccc(N2CCOCC2)cc1	7%	16%	?	12%	2%	1%
O=[N+]([O-])c1ccc(N2CCN(S(=O)(=O)c3ccccc3)CC2)cc1NCCN1CCOCC1	-5%	26µM*	-2%	-22%	-6%	1%
Cc1ccc(-c2nnc(-c3ccccc3Br)o2)cc1	4µM*	?	0.76µM*	?	·	4µM*
CCC(=O)Nc1nc2ccc([N+](=O)[O-])cc2s1	3%	-5%	-18%	-1%	·	20%
CCC(=O)n1nc(-c2ccc(Cl)cc2)nc1NCc1ccccc1	?	?	-2%	21µM*	11%	18%
COc1cc(OC)cc(C(=O)NNc2nc3cc4c(cc3s2)OCO4)c1	1%	12%	-14%	1%	-20%	-1%
CNC(=O)C(=O)NCCN1CCN(C(=O)c2ccc([N+](=O)[O-])cc2)CC1	-12%	11%	-4%	6%	·	5%
CCn1cc(C(=O)NCC(C)C)c(=O)c2cc(F)c(N3CCN(C(=O)c4ccco4)CC3)cc21	-6%	-1%	-1%	-9%	·	-3%
CCCn1nnc(NC(=O)c2ccc(OCC)c(Cl)c2)n1	23%	29%	6%[2.3 µM]	10%	3%	3%
C(=C/c1ccccc1)/c1ccccc1	·	·	·	·	17%	·
Cc1cc(C)cc(-n2c(SCC(=O)Nc3nnc(C)s3)nc3c([nH]c4ccccc43)c2=O)c1	·	·	-1%	·	·	·
Fc1cccc(-c2cc3nc(-c4ccccc4)cc(N4CCC5(CC4)OCCO5)n3n2)c1	-11%	23µM*	4%	-8%	-22%	-5%
CC1(C)OC2C(CO)OC(n3cnc4c(=S)nc[nH]c43)C2O1 (centres undefined)	3%	?	1%	-1%	·	-4%
O=C(Nc1nnc(N2CCCCCC2)s1)Nc1ccccc1C(F)(F)F	·	·	?	·	18%	·
CN(C)c1ccc(Nc2nc3ccccc3n3nnnc23)cc1	·	·	6.7µM*	·	-9%	·
Cc1ccc(NC(=O)COc2ccc3c(c2)CCC3)nc1	?	?	9.5µM*	9.2µM*	·	?
COc1ccc(NC(=O)Nc2nnc(C)s2)cc1	·	·	17µM*	·	21%	·
CN(C(=O)COC(=O)c1ccc(Cl)c(S(=O)(=O)N2CCCCC2)c1)C1(C#N)CCCCC1	-8%	-5%	-15%	0%	·	-2%
SMILES	Rab9 promoter act	ELG1 DNA repair	FLuc modulator	ELG1 genotox	SMN2 splice enh	NPC1 promoter act
CN1CCN(C(=O)/C=C/c2ccc(Cl)cc2)CC1	-6%	?	-10%	3%	·	6%
C/C(=N\N1C(=O)c2ccccc2NC1c1ccco1)c1ccccc1O (centres undefined)	0.35µM*	?	?	?	4µM*	?
CCc1ccc(CNC(=O)c2ccc3nc(C(C)C)oc3c2)cc1	·	·	-12%	·	·	·
CCOC(=O)c1[nH]c2ccc(OC)cc2c1NC(=O)c1ccc(OC)c(OC)c1	-2%	?	-16%	1%	-1%	-8%
COc1ccccc1NS(=O)(=O)c1cccc(C(=O)N/N=C/c2ccccc2OCC(=O)O)c1	2%	-12%	-5%	10%	17%	-4%
CC(C)OC(=O)Nc1ccc(-c2ccc(NC(=O)OC(C)C)cc2Cl)c(Cl)c1	3%	12%	2%	2%	·	-2%
CCCCC(=O)NC(=S)Nc1cc(C(=O)O)ccc1OC	-8%	4%	4%	1%	3%	-2%
N#C/C(=C\c1cccnc1)c1ccc(Br)cc1	1%	-14%	?	2%	·	5%
Cc1cc(C(=O)OCC(=O)N2CC(C)OC(C)C2)c2ccccc2n1 (centres undefined)	1%	11%	6%	-1%	·	-4%
CC(C)CN(CCNC(=O)CN1C(=O)COc2ccc(S(=O)(=O)N3CCC(C)CC3)cc21)CC(C)C	-2%	0%	0%	0%	·	2%
CCN(CC)CC(=O)Nc1cccc(S(=O)(=O)N2CCCC2)c1	-3%	2%	0%	-1%	·	0%
COc1nc(-c2ccccc2)ccc1-c1noc(-c2ccco2)n1	4µM*	?	8.5µM*	21µM*	13µM*	?
N#C/C(=C/c1ccc(N2CCOCC2)o1)c1nc2ccccc2[nH]1	1µM*	?	0.54µM*	2.3µM*	2µM*	3.5µM*
Cc1nc2scc(-c3ccccc3)c2c(=O)n1/N=C/c1ccco1	3%	15µM*	0%	-3%	-6%	0%
Cc1cc(C(=O)COC(=O)C2=COCCO2)c(C)n1-c1cccc(F)c1	0.56µM*	?	1.9µM*	?	·	1.4µM*
Cc1ccc(Nc2ncnc3c2oc2ccccc23)cc1	2µM*	?	3.4µM*	7.3µM*	13µM*	2.5µM*
Cc1ccc(C(=O)Nc2cccc(NC(=O)c3ccc(C)o3)n2)o1	8%	?	15µM*	0%	·	-5%
COc1ccc(NC(=O)Nc2nccs2)cc1	21%	?	6.7µM*	?	14µM*	5%
O=C(Nc1ccc(F)cc1)Nc1nnc(-c2ccncc2)s1	-13%	?	-12%	-13%	-60%	-3%
O=C(CS(=O)Cc1ccccc1Cl)Nc1ccccc1Cl (centres undefined)	1%	-12%	-9%	-2%	12%	0%
CC(C)c1ccc(NC(=O)c2cccc(NC3=NC4CS(=O)(=O)CC4S3)c2)cc1 (centres undefined)	3%	?	6µM*	11%	·	20%
CCOC(=O)c1c(C)oc2ncnc(N3CCN(c4ccccc4F)CC3)c12	·	·	4%	·	·	·
Cc1cc(Nc2ccc(Cl)cc2)nc(N)n1	?	?	19µM*	?	16%	?
